Data from PubChem BioAssay AID588474 (The Scripps Research Institute Molecular Screening Center, 2011).
Values without a mark were called inactive. Calls of active or inactive are those of the source.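 The calls were made as follows: active = inhibition of at least 75% in the gel-based probe competition assay; inactive = inhibition below 75%.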

Each compound was assayed against Platelet-activating factor acetylhydrolase (Mus musculus) (UniProt Q60963) (assay: mouse pPAFAH inhibitors, late-stage follow-up, orthogonal assay, biochemical, gel-based competitive ABPP, fluorescence (AID 588474)). Conditions: recombinant mouse pPAFAH, FP-Rh fluorescence, at 5 µM, hits give high values.
Platelet-activating factor acetylhydrolase (Mus musculus), sequence (Q60963 whole entry, looked up): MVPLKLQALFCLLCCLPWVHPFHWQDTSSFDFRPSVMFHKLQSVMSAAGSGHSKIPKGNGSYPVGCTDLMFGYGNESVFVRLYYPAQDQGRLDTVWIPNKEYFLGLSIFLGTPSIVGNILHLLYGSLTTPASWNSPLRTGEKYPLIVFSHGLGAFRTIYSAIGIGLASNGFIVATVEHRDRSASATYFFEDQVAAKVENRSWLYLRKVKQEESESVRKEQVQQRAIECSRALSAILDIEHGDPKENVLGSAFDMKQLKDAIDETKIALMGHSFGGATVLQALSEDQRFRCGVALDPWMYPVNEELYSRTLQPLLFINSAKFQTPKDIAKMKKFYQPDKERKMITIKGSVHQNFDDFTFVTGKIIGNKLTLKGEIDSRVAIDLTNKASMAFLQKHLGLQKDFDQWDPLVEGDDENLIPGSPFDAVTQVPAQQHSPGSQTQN
For `O=C(c1ccccc1)c1ccc(OC(=O)N2CCOCC2)cc1`, the inhibition was 55%. In the case of `O=C(Oc1ccc(-c2ccccc2)cc1)N1CCOCC1`, the inhibition is reported as 98% (active). `O=C(Oc1ccc(Oc2ccccc2)cc1)N1CCC(O)CC1` was tested, and the inhibition was 82% (active). Compound `Cc1cccc(C2=NN(c3ccc(Br)cc3)[C@@H](C(=O)N3CCOC3=O)[C@@H]2c2ccccc2)c1` has an inhibition of 18%. With `Cc1cc(/C=C(\C#N)C(=O)NCC2CCCO2)c(C)n1-c1ccc(Cl)cc1` (stereo unspecified) the inhibition was 9%. For `Cc1cccc(NS(=O)(=O)c2ccc3[nH]c(=O)oc3c2)c1C`, the inhibition was 17%. With `COc1cc(OC)c(NC(=O)CCNS(=O)(=O)c2ccc3c(c2)oc(=O)n3C)cc1Cl` the inhibition was 6%. Work on `CCCCOC(=O)Nc1nnc(CCc2ccccc2)s1` yielded an inhibition of 22%. Compound `CCOC(=O)N1CCN(C(=O)c2ccc3c(=O)n4c(nc3c2)CCCCC4)CC1` has an inhibition of 8%. `CCCCOC(=O)c1ccc(OC(=O)N2CCOCC2)cc1` was tested, and the inhibition was 93% (active). With `O=C(Oc1ccc(-c2ccccc2)cc1)N1CCCCC1` the inhibition was 79% (active). `O=C(Oc1nsnc1N1CCCCC1)N1CCOCC1` gave an inhibition of 55%. `O=C(Oc1nsnc1N1CCOCC1)N1CCCCC1` was tested, and the inhibition was 65%. With `O=C(Oc1nsnc1N1CCOCC1)N1CCOCC1` the inhibition was 84% (active). `O=C(N/C=C/c1ccco1)OCc1ccccc1` showed an inhibition of -3%. `O=C(CCCSc1ccc(Cl)cc1)Nc1cc(S(=O)(=O)N2CCOCC2)ccc1O` was tested, and the inhibition was 75% (active). `O=C(Oc1cccc(Oc2ccccc2)c1)N1CCOCC1` showed an inhibition of 18%. In the case of `O=C(/C=C/c1cccs1)c1cc(Br)ccc1OC(=O)N1CCOCC1`, the inhibition is reported as 91% (active). Work on `CCCNC(=O)c1ccc(N2CC3CC(C2)c2cccc(=O)n2C3)c(NC(=O)Nc2ccc(CC)cc2)c1` (stereo unspecified) yielded an inhibition of 18%. `O=C(Oc1ccnc2cc(Cl)ccc12)N1CCOCC1` gave an inhibition of 22%. In the case of `CC(=O)Nc1ccc(NC(=O)CCn2c(=O)oc3ccccc32)cc1`, the inhibition is reported as 30%. With `COc1cccc(CNC(=O)CCC2CCCN(Cc3cc(Cl)ccc3O)C2)c1` (stereo unspecified) the inhibition was 24%. In the case of `COc1cccc(NC(=O)Nc2cc(C(=O)NC(C)C)ccc2N2CC3CC(C2)c2cccc(=O)n2C3)c1` (stereo unspecified), the inhibition is reported as 41%. In the case of `CCOC(=O)N1CCN(C(=O)CCN2C(=O)COc3ccc(C)cc32)CC1`, the inhibition is reported as 22%. Compound `CCOC(=O)N1CCN(C(=O)c2cccc(S(=O)(=O)Nc3ccc(Br)cc3)c2)CC1` has an inhibition of 7%. `CCc1ccc(NC(=O)Nc2cc(C(=O)NCC3CCCO3)ccc2N2CC3CC(C2)c2cccc(=O)n2C3)cc1` (stereo unspecified) showed an inhibition of 8%. `Cc1ccc(NS(=O)(=O)c2ccc3c(c2)oc(=O)n3C)cc1F` showed an inhibition of 53%. With `COc1cccc(NC(=O)Nc2cc(C(=O)NCC3CCCO3)ccc2N2CC3CC(C2)c2cccc(=O)n2C3)c1` (stereo unspecified) the inhibition was 18%. `CCOCCCNC(=O)c1ccc(N2CC3CC(C2)c2cccc(=O)n2C3)c(NC(=O)Nc2cccc(OC)c2)c1` (stereo unspecified) gave an inhibition of 21%. Compound `Cc1ccc(-n2c(C)cc(/C=C(\C#N)C(=O)NCC3CCCO3)c2C)cc1` (stereo unspecified) has an inhibition of 23%. `Cc1cc(C(=O)CSc2nc(N)cc(=O)[nH]2)c(C)n1CCc1ccc(Cl)cc1` showed an inhibition of 6%. Work on `CCOC(=O)NC(=O)CSc1nc(-c2ccc(C)c(C)c2)cn1-c1ccccc1` yielded an inhibition of 56%. `CCOC(=O)N1CCC(NC(=O)CC2C(=O)NCCN2Cc2ccccc2F)CC1` (stereo unspecified) gave an inhibition of 10%. For `Cn1c(=O)oc2cc(S(=O)(=O)Nc3ccc(F)cc3)ccc21`, the inhibition was 24%. `Cc1ccc(NS(=O)(=O)c2ccc3[nH]c(=O)oc3c2)c(C)c1` showed an inhibition of 18%. `CCn1c(NC(=O)c2cccc(Cn3cc(Cl)cn3)c2)nc2ccccc21` gave an inhibition of 0%.
